Assay results taken from the supplement of paper PMC12636033.
± gives the standard deviation of the averaged measurements. Whole data set: some 33,000 sequences, median “E-score (rank enrichment, -0.5 to 0.5)” near -0.0068, cut for the highest 2% near 0.24. For the sample, the highest values were picked, then their nearest neighbours and some sequences at random.

system: muMax20 (Max(13-93) K31hArg/K57hArg, M65Nle); assay: PBM 8-mer E-score (E-score (rank enrichment, -0.5 to 0.5)); higher = stronger preferential binding
Experimental: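 Protein binding microarray (universal PBM chip covering all 10-mers in fixed probe flanks) with chemically synthesized human Max(13-93) bHLH-LZ analogs (not full-length Max) bearing noncanonical residues (hArg, Tha, Aib, Nle at 65) and aromatic Cys staples. Read-out per 8-mer (and its reverse complement): E-score (rank-based enrichment, -0.5 to 0.5) and Z-score of median probe intensity.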

Sequence | PBM 8-mer E-score
GTACTCCA | -0.0757 ± 0.025
CATATACA | 0.254 ± 0.031
CTCTGCTA | -0.193 ± 0.028
GAAGACGA | -0.0988 ± 0.065
AATACATG | 0.205 ± 0.015
AGGCGGAG | -0.00941 ± 0.016
CATGTGTA | 0.332 ± 0.054
TCGAGAGA | -0.0503 ± 0.027
ATGTATCA | 0.135 ± 0.08
AGCTCTCG | -0.155 ± 0.045
CCCGAGCA | 0.00085 ± 0.0024
CACATATC | 0.149 ± 0.067
CCTCGCTC | -0.0787 ± 0.12
GATAATTA | 0.127 ± 0.021
CCACGTTC | 0.114 ± 0.033
CCATCATA | 0.0385 ± 0.12
CATAAATC | 0.0804 ± 0.0035
ACCCAGAC | -0.109 ± 0.007
GTGGACGA | -0.0727 ± 0.036
GGTCGGCA | -0.172 ± 0.038
ATTACTAC | 0.2513 ± 0.0025
ATAGTTAA | 0.261 ± 0.0096
ATCACATC | 0.00749 ± 0.048
CATGTGCA | 0.292 ± 0.063
AACCGCAC | 0.0872 ± 0.056

Sequence | PBM 8-mer E-score
ATTCCACA | 0.101 ± 0.1
CTGAGCAG | -0.139 ± 0.067
CGCGGGGA | -0.0158 ± 0.054
AAAAACGA | 0.297 ± 0.0076
AAGTCATT | 0.131 ± 0.027
ACATGCAC | 0.185 ± 0.034
GCGTTTGA | -0.0646 ± 0.018
GAATATAA | 0.264 ± 0.023
AAATGGTA | 0.238 ± 0.096
CCGGCAAA | -0.223 ± 0.11
ATGCAATC | 0.126 ± 0.089
TCCACCCA | 0.00135 ± 0.18
CGAACAGA | -0.107 ± 0.056
CACGTGCC | 0.419 ± 0.076
GAAGAAAA | 0.119 ± 0.022
CAGACGCG | -0.145 ± 0.18
GCTCTTTA | 0.0129 ± 0.059
ATAATAAG | 0.247 ± 0.051
AATGACAC | 0.161 ± 0.056
CCAGTTTA | -0.0199 ± 0.068
GTCAGGAA | -0.0169 ± 0.068
ACTGTATA | 0.255 ± 0.011
ATACGTGA | 0.068 ± 0.019
ACAGAGTC | -0.0304 ± 0.021
CATGCACG | 0.183 ± 0.026

Sequence | PBM 8-mer E-score
AGGGGTCG | -0.0534 ± 0.037
GATTATAA | 0.242 ± 0.016
ATACATAG | 0.181 ± 0.13
ACTAACAA | 0.236 ± 0.048
ACCCACCA | 0.0656 ± 0.034
ACACGTGA | 0.432 ± 0.055
AAATACAA | 0.19 ± 0.018
AAAAACCG | 0.0778 ± 0.087
ATTTCACC | 0.0208 ± 0.092
GTTAACTA | 0.213 ± 0.0029
GCGGAGCA | -0.239 ± 0.06
TGATATAA | 0.211 ± 0.09
CATATACC | 0.0712 ± 0.07
ATTAAACA | 0.132 ± 0.15
AAATGTAT | 0.241 ± 0.013
TACGTAGA | 0.0117 ± 0.044
ACATATGC | 0.105 ± 0.011
ATCTCAAG | -0.0469 ± 0.0077
CCAAATCA | -0.0102 ± 0.046
TGCTGGAA | -0.0216 ± 0.063
ACAGCGGA | -0.0346 ± 0.033
AGATGGTG | -0.0739 ± 0.067
AATGCTAA | 0.12 ± 0.033
AACGTGAA | 0.0196 ± 0.026
ATTGACTA | -0.0128 ± 0.0061

Sequence | PBM 8-mer E-score
ACCAAAAT | 0.168 ± 0.03
CAATCACG | 0.288 ± 0.039
ATTCATTA | 0.177 ± 0.078
CATGAATA | 0.192 ± 0.13
ACATCACA | 0.221 ± 0.009
AACACGTC | 0.091 ± 0.002
AAGTAACA | 0.152 ± 0.018
AAAATACA | 0.159 ± 0.058
AGATATGA | 0.028 ± 0.0086
ATGTAAAT | 0.154 ± 0.09
ACCATTAA | 0.348 ± 0.021
AATTATTC | 0.101 ± 0.071
ATGCCTGG | -0.0874 ± 0.034
CGTACACG | 0.212 ± 0.059
CGGCGGAC | -0.282 ± 0.091
CAGAGCTA | -0.25 ± 0.013
ACTTCCGC | -0.0937 ± 0.045
AACATGGA | 0.135 ± 0.0038
GTAACGTA | 0.0209 ± 0.03
GTTCCCGA | -0.272 ± 0.029
AAATCCGT | -0.0161 ± 0.1
CGAATATC | -0.0375 ± 0.072
CGCTCGCA | -0.00112 ± 0.055
ATGTTTGC | 0.119 ± 0.034
TACGGCTA | -0.0274 ± 0.029

Sequence | PBM 8-mer E-score
ACGCTGAA | -0.171 ± 0.049
CTGGAAGA | 0.0596 ± 0.037
CGAATATA | 0.237 ± 0.065
ACCGCCTA | -0.0164 ± 0.2
CGTAGTAA | 0.104 ± 0.053
ACGTGTCT | 0.326 ± 0.036
AGCCAATC | -0.047 ± 0.088
AATAAATA | 0.245 ± 0.06
TCGAAACA | 0.00709 ± 0.067
AAAGTCTG | 0.032 ± 0.042
CTCTAGTA | 0.118 ± 0.0018
AAGGCCGG | -0.243 ± 0.084
AATCAGCG | -0.0368 ± 0.011
AAAACCTA | 0.269 ± 0.0045
GCATTAAC | 0.0389 ± 0.091
AACGTTAG | 0.091 ± 0.026
ATCATGAG | 0.111 ± 0.046
ACGGTGCT | -0.0206 ± 0.018
CCCACCCG | 0.186 ± 0.028
CACAGGTG | -0.0404 ± 0.033
CACGCGAG | 0.0936 ± 0.048
GGGGGTGA | -0.107 ± 0.1
AACAGGGA | 0.0422 ± 0.055
GTACGATA | 0.163 ± 0.033
CACTGACC | -0.132 ± 0.086

Sequence | PBM 8-mer E-score
ACGGTCCT | -0.272 ± 0.044
ATGTTTAC | 0.245 ± 0.073
ATGCCCGG | -0.241 ± 0.076
CCCGTGCG | -0.166 ± 0.0035
ACGCCATA | 0.0949 ± 0.073
CGACGTGC | -0.0517 ± 0.017
GAATGTAC | -0.0364 ± 0.078
ACTATAGA | 0.117 ± 0.049
ATACGTAA | 0.112 ± 0.077
TATGAATA | 0.159 ± 0.029
ATCCTGAC | -0.115 ± 0.039
AATTATAT | 0.147 ± 0.044
GAAACATA | 0.249 ± 0.1
ATGCCTCG | 0.0473 ± 0.0097
AACATTGG | -0.0243 ± 0.2
GACGTTGA | 0.0147 ± 0.11
ACCCAACC | 0.0711 ± 0.054
ACATGTAG | 0.255 ± 0.05
AATGCAAC | 0.197 ± 0.047
ATTTGATA | 0.176 ± 0.046
ACAATCAT | 0.273 ± 0.042
CTGTAATA | 0.175 ± 0.023
AGCTTTGC | -0.066 ± 0.034
ACGTTTGC | 0.0313 ± 0.0058
ACAATACA | 0.191 ± 0.02

Sequence | PBM 8-mer E-score
AAATATAC | 0.209 ± 0.032
AGGTGATG | -0.00343 ± 0.027
CCTGTACA | 0.0242 ± 0.16
ACGCGTGG | 0.183 ± 0.12
CTCGAGGA | -0.0146 ± 0.017
GCGCTTCA | -0.115 ± 0.063
AACACATG | 0.317 ± 0.053
CATGCATA | 0.19 ± 0.13
AAAAAAAT | 0.168 ± 0.066
AATACACG | 0.256 ± 0.027
CACCGGAG | -0.173 ± 0.083
CCGTAAAG | 0.104 ± 0.11
ATGTTTAG | 0.222 ± 0.12
GGAAACAA | 0.0706 ± 0.057
ATATTTAA | 0.344 ± 0.013
GTTGTATA | 0.249 ± 0.025
AACGCCCA | -0.077 ± 0.015
ATAAATTA | 0.262 ± 0.08
TATTGTAA | 0.242 ± 0.023
CTATCACA | 0.169 ± 0.029
CCTTTACG | 0.24 ± 0.01
AGAAATAA | 0.259 ± 0.097
